Test results from ChEMBL document CHEMBL3988442, “University of Dundee, Small-Polar-MMV Screening Library” (2021).
For some assays here: Measured potencies and affinities stand elsewhere.

What was measured:
Design in all cases: scale not given: direction of the effect not stated beside the values
[1] = target: Protein translocase subunit SecA (Escherichia coli (strain K12)) (UniProt P10408); experiment: Assay to Identify E. coli SecA ATPase Inhibitors; type: functional; details: 30 µM
[2] = target: T1, Ubiquitin-activating enzyme e1, putative (Leishmania donovani (strain BPK282A1)) (UniProt E9BSI1); experiment: Leishmania donovani Ubiquitin Activating Enzyme (LdE1); type: functional; details: 30 µM
T1 sequence (whole entry): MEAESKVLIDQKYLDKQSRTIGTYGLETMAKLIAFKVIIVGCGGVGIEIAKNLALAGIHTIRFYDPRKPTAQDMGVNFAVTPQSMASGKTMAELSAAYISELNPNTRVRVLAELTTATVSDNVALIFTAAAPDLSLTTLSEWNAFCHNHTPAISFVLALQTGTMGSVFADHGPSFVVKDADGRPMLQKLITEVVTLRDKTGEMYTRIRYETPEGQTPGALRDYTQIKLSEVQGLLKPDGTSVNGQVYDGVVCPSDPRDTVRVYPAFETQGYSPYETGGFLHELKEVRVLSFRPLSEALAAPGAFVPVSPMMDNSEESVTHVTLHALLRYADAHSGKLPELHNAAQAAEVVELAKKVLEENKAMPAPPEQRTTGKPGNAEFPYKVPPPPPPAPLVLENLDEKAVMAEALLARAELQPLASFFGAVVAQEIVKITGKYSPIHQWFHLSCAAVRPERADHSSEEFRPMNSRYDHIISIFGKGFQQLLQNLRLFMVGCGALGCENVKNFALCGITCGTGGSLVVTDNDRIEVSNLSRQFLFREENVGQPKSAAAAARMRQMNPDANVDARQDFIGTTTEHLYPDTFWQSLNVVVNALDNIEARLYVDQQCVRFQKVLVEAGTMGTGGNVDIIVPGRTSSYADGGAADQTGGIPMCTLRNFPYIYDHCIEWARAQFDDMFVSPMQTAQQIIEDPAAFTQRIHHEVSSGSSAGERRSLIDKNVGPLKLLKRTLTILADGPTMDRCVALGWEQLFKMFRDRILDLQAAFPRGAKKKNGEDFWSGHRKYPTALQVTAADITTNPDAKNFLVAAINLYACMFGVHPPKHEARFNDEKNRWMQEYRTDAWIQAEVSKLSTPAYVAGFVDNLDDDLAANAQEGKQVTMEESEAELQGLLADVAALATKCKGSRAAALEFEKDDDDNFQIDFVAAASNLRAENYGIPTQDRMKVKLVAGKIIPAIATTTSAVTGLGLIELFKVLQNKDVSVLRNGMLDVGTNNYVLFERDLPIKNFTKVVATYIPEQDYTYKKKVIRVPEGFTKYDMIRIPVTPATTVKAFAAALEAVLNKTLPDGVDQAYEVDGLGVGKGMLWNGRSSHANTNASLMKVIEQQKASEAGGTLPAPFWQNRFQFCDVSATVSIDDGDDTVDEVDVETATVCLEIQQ

[3] = target: AMP-activated protein kinase, AMPK (Homo sapiens) (UniProt P54646+O43741+P54619+Q9UGJ0+Q9Y478+Q13131+Q9UGI9); experiment: AMP-dependent Kinase enzyme assay. An in vitro enzyme assay that detects ADP turnover that is directly proportional to AMPK activity. This uses naive AMPK that is activated during the assay with MK-8722; type: functional; details: 30 µM
[4] = target: Sialic acid-binding Ig-like lectin 9 (Homo sapiens) (UniProt Q9Y336); experiment: Hs-Siglec9 ALPHAscreen SOP 20170721; details: 10 µM
Trypanosoma cruzi = experiment: Trypanosoma cruzi phosphomannomutase and mannose-1-phosphate guanylyltransferase assay; type: functional; details: 10 µM
[5] = target: T2, Arginase-2, mitochondrial (Homo sapiens) (UniProt P78540); experiment: in vitro enzyme assay to detect the production of urea directly proportional to the activity of Arginase II; type: functional; details: 33.3 µM; also: in the data most compounds retested in dose-response had high values
T2 sequence (whole entry): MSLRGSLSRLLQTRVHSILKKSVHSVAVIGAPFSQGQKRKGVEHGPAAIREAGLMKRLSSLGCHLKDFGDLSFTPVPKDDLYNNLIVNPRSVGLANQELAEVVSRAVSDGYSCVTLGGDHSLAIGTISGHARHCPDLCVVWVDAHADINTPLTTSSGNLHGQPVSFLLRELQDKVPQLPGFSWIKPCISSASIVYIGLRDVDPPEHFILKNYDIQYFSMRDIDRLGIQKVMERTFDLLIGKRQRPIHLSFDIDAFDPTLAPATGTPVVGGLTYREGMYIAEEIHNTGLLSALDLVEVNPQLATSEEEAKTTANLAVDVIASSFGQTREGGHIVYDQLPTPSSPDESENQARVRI

[6] = target: T3, Proteasome subunit beta (Trypanosoma cruzi) (UniProt O96673); experiment: Trypanosoma cruzi proteasome chymotrypsin-like activity (TcProtChymo) assay.; also: in the data most compounds retested in dose-response had high values; type: functional; details: 9.37 µM
T3 sequence (whole entry): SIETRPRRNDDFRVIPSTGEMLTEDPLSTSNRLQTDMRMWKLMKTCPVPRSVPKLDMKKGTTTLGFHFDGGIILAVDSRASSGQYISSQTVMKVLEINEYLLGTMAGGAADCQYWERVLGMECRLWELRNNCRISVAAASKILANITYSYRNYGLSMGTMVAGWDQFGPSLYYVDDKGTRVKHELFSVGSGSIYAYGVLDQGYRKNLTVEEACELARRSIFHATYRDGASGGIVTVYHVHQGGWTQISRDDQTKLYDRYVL

Homo sapiens = species: Homo sapiens; experiment: To identify inhibition of the IFN signalling (Jak-Stat) pathway via expression of an eGFP reporter gene under the control of an IFN-stimulated response element (ISRE) containing MxA promoter.; type: functional; details: 30 µM
[7] = target: T4, Tyrosyl-tRNA synthetase, putative (Trypanosoma cruzi (strain CL Brener)) (UniProt Q4DSP6); experiment: Trypanosoma cruzi tyrosyl tRNA synthetase (TcYRS) _High Tyrosine SOP; type: functional; details: 30 µM; also: in the data most compounds retested in dose-response had high values
T4 sequence (whole entry): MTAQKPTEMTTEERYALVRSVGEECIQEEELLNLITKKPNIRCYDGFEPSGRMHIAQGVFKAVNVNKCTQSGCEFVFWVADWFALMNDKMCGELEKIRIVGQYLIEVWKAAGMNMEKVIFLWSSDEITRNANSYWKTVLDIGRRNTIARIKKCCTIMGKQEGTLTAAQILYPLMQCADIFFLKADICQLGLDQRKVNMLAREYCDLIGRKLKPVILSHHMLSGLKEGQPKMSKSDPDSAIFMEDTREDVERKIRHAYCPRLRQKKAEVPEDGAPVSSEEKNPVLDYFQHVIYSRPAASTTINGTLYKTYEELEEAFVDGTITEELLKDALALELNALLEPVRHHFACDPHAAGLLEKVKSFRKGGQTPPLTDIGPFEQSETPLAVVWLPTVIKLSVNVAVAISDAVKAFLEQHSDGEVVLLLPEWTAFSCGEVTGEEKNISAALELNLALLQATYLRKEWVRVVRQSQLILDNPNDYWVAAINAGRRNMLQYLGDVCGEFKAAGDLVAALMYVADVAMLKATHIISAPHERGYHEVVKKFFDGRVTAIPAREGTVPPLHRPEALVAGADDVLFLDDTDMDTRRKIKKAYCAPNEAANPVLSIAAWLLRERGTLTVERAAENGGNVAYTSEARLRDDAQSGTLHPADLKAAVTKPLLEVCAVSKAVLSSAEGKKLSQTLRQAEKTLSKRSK

[8] = target: T4, Tyrosyl-tRNA synthetase, putative (Trypanosoma cruzi (strain CL Brener)); experiment: Trypanosoma cruzi tyrosyl tRNA synthetase (TcYRS) SOP; type: functional; details: 30 µM
[9] = target: Chromo domain-containing protein 1 (Saccharomyces cerevisiae (strain ATCC 204508 / S288c) (Baker's yeast)) (UniProt P32657); experiment: ScCHD-1 Enzyme Inhibition Assay; type: functional; details: 30 µM; also: in the data most compounds retested in dose-response had high values
Chain of Chromo domain-containing protein 1 (Saccharomyces cerevisiae (strain ATCC 204508 / S288c) (Baker's yeast)) (P32657 whole entry, the tested form may be a part): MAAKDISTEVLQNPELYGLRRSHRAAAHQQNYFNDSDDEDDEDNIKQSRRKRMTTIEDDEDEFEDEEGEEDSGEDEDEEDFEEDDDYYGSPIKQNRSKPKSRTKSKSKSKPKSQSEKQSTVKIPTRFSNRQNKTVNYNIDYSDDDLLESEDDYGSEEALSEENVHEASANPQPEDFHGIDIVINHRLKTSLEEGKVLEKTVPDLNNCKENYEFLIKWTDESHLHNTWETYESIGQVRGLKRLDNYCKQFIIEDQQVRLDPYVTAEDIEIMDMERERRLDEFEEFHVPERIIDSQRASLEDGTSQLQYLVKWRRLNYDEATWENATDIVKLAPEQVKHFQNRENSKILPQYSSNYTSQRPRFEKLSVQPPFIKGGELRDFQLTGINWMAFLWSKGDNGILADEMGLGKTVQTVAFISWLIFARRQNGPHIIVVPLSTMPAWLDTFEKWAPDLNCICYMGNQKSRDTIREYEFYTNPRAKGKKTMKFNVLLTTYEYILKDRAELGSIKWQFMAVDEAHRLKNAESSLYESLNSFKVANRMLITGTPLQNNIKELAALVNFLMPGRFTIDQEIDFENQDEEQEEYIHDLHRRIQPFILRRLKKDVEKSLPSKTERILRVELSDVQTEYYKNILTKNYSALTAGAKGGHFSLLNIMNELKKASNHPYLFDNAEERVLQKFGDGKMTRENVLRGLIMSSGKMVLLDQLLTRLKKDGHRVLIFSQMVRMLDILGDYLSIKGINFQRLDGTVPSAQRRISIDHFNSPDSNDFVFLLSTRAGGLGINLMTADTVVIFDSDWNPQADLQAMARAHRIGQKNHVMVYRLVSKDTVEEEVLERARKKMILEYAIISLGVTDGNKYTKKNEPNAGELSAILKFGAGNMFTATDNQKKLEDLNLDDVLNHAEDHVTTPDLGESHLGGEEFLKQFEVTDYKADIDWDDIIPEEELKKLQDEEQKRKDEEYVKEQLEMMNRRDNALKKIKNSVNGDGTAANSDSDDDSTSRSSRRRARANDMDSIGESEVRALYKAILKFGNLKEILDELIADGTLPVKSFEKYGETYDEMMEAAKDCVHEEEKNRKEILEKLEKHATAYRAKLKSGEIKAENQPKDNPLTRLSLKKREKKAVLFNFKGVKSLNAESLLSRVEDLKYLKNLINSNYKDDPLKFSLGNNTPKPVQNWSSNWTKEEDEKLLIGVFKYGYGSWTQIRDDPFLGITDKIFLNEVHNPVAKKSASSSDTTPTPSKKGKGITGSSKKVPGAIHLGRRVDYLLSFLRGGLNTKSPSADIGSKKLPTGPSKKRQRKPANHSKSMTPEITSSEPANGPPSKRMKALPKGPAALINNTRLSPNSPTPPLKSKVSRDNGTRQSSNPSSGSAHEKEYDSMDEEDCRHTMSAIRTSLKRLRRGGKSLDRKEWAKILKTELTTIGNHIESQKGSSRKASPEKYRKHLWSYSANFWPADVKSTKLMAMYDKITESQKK

Chain of Protein translocase subunit SecA (Escherichia coli (strain K12)) (P10408 whole entry): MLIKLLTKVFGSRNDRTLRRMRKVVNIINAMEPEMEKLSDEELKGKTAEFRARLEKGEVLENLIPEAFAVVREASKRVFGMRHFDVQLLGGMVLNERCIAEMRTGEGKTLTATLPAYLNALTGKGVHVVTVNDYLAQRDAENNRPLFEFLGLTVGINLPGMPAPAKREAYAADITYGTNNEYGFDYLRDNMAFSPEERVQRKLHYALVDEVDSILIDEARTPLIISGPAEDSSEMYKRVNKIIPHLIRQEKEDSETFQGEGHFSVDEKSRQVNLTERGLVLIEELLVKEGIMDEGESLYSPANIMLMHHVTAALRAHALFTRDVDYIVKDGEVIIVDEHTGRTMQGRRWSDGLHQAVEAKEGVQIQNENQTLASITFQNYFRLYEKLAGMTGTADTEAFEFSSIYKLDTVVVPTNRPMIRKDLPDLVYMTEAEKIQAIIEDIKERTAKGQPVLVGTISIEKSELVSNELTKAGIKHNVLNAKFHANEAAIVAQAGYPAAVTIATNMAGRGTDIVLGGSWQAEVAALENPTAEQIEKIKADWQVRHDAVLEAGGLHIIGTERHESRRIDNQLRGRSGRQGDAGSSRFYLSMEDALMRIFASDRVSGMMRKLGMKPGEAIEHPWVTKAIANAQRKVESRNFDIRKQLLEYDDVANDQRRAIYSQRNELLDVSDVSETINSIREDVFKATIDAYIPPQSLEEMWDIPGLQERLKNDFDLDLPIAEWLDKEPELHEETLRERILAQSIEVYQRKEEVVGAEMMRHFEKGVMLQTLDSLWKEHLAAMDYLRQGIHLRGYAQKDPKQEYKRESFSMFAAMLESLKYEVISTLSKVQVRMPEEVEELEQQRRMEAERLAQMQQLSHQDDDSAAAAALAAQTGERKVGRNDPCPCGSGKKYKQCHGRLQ
Chain of Sialic acid-binding Ig-like lectin 9 (Homo sapiens) (Q9Y336 whole entry): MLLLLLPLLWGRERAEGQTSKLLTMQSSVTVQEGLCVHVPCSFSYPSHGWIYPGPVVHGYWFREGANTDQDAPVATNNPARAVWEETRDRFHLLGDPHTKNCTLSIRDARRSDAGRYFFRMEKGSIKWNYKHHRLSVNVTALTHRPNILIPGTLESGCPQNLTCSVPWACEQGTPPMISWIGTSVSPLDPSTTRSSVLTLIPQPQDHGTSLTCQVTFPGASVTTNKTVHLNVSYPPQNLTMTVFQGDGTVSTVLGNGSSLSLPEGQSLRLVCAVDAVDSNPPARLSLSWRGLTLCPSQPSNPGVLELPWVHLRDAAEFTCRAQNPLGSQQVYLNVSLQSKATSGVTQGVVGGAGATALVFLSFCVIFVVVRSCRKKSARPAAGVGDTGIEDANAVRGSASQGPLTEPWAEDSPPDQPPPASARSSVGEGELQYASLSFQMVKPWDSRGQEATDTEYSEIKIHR

Row | SMILES | Percent Effect [1] [%] | Percent Effect [2] [%] | Percent Effect [3] [%] | Percent Effect [4] [%] | Percent Effect (Trypanosoma cruzi) [%] | Percent Effect [5] [%] | Percent Effect [6] [%] | Percent Effect (Homo sapiens) [%] | Percent Effect [7] [%] | Percent Effect [8] [%] | Percent Effect [9] [%]
1 | CCOc1ccccc1C(=O)NS(=O)(=O)c1ccc2c(c1)OCCCO2 | -5.62 | 5.26 | -3.19 | 0.997 | 3.08 | -3.24 | 8.04 | 7.05 | -29.1 | -21 | -8.5
2 | COC(=O)c1cccc(C(=O)N2CCN(c3ccccc3F)CC2)n1 | -5.05 | 20.8 | -7.33 | -10.6 | 7.59 | 1.94 | 13.9 | 15.5 | 5.29 | 16.7 | -10.4
3 | O=C(CN1CCCC1Cn1cncn1)NC(C1CC1)C1CC1 (configuration not stated) | -1.42 | -1.39 | 2.21 | -0.594 | 2.04 | 1.32 | 10.9 | -11.5 | 3.16 | 0 | -1.96
4 | CSCC(CCO)NC(=O)Nc1cc(Br)ccc1C (configuration not stated) | 0.198 | 5.48 | 11.7 | 4.67 | 2.35 | 4.09 | 15.6 | -12 | 1.07 | 5 | 106
5 | CC(C)c1nnc2n1CCN(C(=O)CN1CCc3sccc3C1)C2 | -3.25 | 5.26 | -8.35 | -4 | 7.71 | 4.6 | -2.34 | 0.728 | 3.43 | 7.32 | -5.85
6 | COCCCN1CCc2cncnc2C1 | -2.65 | 5.06 | -237 | 6.45 | 9.35 | 2.66 | 8.27 | -13.7 | 5.42 | 8.86 | -6.93
7 | O[C@H]1CCN(Cc2ccoc2)[C@H]1Cc1cccnc1 | -6.91 | 0 | 3.99 | -6.85 | -1.16 | -54.7 | 5.47 | 13.5 | 4.17 | 2.5 | -9.55
8 | CCOC(=O)C1CCCN(c2ccc(-c3nc(C)no3)cn2)C1 (configuration not stated) | -4.99 | 8 | -4.16 | 19.1 | 5.36 | 6.25 | 0 | 1.88 | 3.83 | 11.1 | -6.07
9 | CC(C)c1nc(C2CCCN(C(=O)Cc3cccnc3)C2)no1 (configuration not stated) | -0.76 | 16.2 | -13.3 | -2.67 | -10.3 | -1.6 | 2.16 | 25.4 | 5.42 | 6.17 | -2.89
10 | COc1ccc(C(=O)N(Cc2cnn(C)c2)C(C)C)cc1Br | -4.7 | 0 | -7.42 | 8.74 | 6.44 | -2.52 | -1.61 | -4.21 | 2.46 | 11.1 | -4.6
11 | CCc1nccn1C1CCCN(C(=O)c2ccc(C(=O)NC)nc2)C1 (configuration not stated) | 1.89 | -2.6 | 1.32 | 2.31 | -2.81 | 4.63 | 1.86 | 18.1 | 1.94 | 0 | -4.59
12 | Brc1cc2c(cc1CN1CCC(N3CCCCC3)CC1)OCCO2 | -3.24 | -1.39 | -9.98 | -5.8 | -0.291 | 5.74 | 10.7 | 2.68 | 5.26 | 10.3 | -2.58
13 | CC[C@@H]1N(CC2CC2)CCC[C@]12CCC(=O)N2CCOC | -3.03 | 8 | 5.19 | 4.35 | 0.772 | -53.9 | 5.47 | -8.94 | 5.21 | 0 | -4.58
14 | C=C(Cl)CN1CCC(C(=O)c2cc(F)ccc2F)CC1 | -2.54 | -13.2 | 5.79 | -1.3 | 4.32 | -0.766 | -1.67 | 5.08 | 0.49 | 4.88 | 6.62
15 | Cc1nc(C)n(C2CCCN(C(=O)c3sccc3C3CC3)C2)n1 (configuration not stated) | -1.6 | 2.53 | -0.568 | -3.81 | -5 | 1.9 | 0.409 | 22.4 | -2.46 | -8.86 | -7.52
16 | COc1cc(C(=O)N(Cc2ccc(F)cc2)C2CC2)cc2c1OCCO2 | 0.816 | 7.89 | 1.68 | -4.56 | 2.43 | 3.55 | 21.2 | 36.9 | 3.19 | 13 | -3.44
17 | Cc1cnn(CC2CCCN2C(=O)c2cn(-c3ccccc3)nc2C)c1 (configuration not stated) | -2.73 | 2.7 | -10.7 | 13.6 | 1.6 | -3.61 | -4.32 | -0.766 | 7.39 | 11.1 | -6.26
18 | COCC1c2c(cnn2C)CCN1Cc1ccc(F)cc1 (configuration not stated) | -4.38 | -2.7 | 1.18 | -3.56 | -2.93 | 1.25 | 5.66 | -1.22 | 5.94 | 8.54 | 2.82
19 | NC(=O)NCC1CCCCN1C(=O)c1cccc(C(F)(F)F)c1 (configuration not stated) | -6.54 | 21.1 | -2.74 | 13.3 | 4.95 | -6.47 | 2.79 | -1.19 | 5.42 | 16.1 | -9.06
20 | CCCC(C)CN1CCC(n2cc(C3CCCC3)nn2)CC1 (configuration not stated) | -5.89 | 13.3 | -5.31 | 18.9 | 9.45 | 10.4 | 9.07 | 7.54 | 6.01 | 11.1 | -4.05
21 | O=C(COc1coc(CN2CCCC2)cc1=O)NCc1ccccc1Cl | -2.51 | 1.33 | 5.09 | 5.58 | 0.393 | -1.94 | 7.02 | -13.6 | 6.35 | 10.3 | 0.789
22 | Cc1cc(N2CCCCCC2)n2nc(C)c(C)c2n1 | -1.9 | 4.17 | -3.08 | 0.107 | 12.2 | -0.883 | 23.3 | 3.63 | 0 | 12.8 | -7.26
